Inconclusive results are not listed. The source made the active and inactive calls. The call rests on the fitted dose curve; in most records, active means well fitted curve in the direction sought with a large enough effect; inconclusive means small, poorly fitted or top-dose-only effect, or another doubt; inactive means no such curve, though single readings can be large; an effect the other way counts as inactive or inconclusive.

Assay [1] can be described thus: qHTS of pediatric cancer cell lines to identify multiple opportunities for drug repurposing: Primary screen for BT-37 cells (AID 1347094). Further: series mostly up to about 57 µM. In a few lines:
(§1)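 Cells seeded at 500-1,000 cells/well in growth media, rested 5 hours at 37 degrees C, 5% CO2, then dosed; MIPE compounds at 11-point (from 0.78 nM) and NPC at 8-point (from 0.59 nM) final concentrations. Viability by CellTiter-Glo luminescence after 48 hours.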
On the technique in general: qHTS replaces the single test concentration by a dilution series.

Assay [2] is described as follows: qHTS of pediatric cancer cell lines to identify multiple opportunities for drug repurposing: Primary screen for NB-EBc1 cells (AID 1347095). Further: potency means the concentration at half of the fitted maximal effect. Summed up:
as §1

Assay [3] can be described thus: qHTS of pediatric cancer cell lines to identify multiple opportunities for drug repurposing: Primary screen for U-2 OS cells (AID 1347096). Further: nearly all actives have a fitted effect of over 50% in size. In a few lines:
(§2)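 Cells (500-1,000/well) in growth media were settled 5 h at 37 degrees C, then given compounds for 48 h. Viability was read as CellTiter-Glo luminescence. Primary runs used MIPE at 11 points (0.78 nM-46 µM) and NPC at 8 points (0.59 nM-46 µM); follow-ups used 11 points.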

The nature of assay [4]: qHTS of pediatric cancer cell lines to identify multiple opportunities for drug repurposing: Primary screen for Saos-2 cells (AID 1347097). Further: nearly all actives have a fitted effect of over 40% in size. Summed up: as §1
Assay [5] is described as follows: qHTS of pediatric cancer cell lines to identify multiple opportunities for drug repurposing: Primary screen for SK-N-SH cells (AID 1347098).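 Further: DMSO served as neutral control and bortezomib at 2.3 µM as positive control; nearly all actives have a fitted effect of over 65% in size.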 Summed up: (§3)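 Cells (500-1,000/well) rested 5 h, then received compounds for 48 h; metabolically active cells were measured by CellTiter-Glo luminescence. Final concentrations spanned up to 46 µM (MIPE, 11-point) or 0.59 nM-46 µM (NPC, 8-point) in primary screens, 11-point in follow-ups.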

Assay [6] is described as follows: qHTS of pediatric cancer cell lines to identify multiple opportunities for drug repurposing: Primary screen for NB1643 cells (AID 1347099). Further: nearly all actives have a fitted effect of over 50% in size. In a few lines:
as §1

Assay [7] is described as follows: qHTS of pediatric cancer cell lines to identify multiple opportunities for drug repurposing: Primary screen for LAN-5 cells (AID 1347100). In a few lines: as §2
The nature of assay [8]: qHTS of pediatric cancer cell lines to identify multiple opportunities for drug repurposing: Primary screen for BT-12 cells (AID 1347101). Further: nearly all actives have a fitted effect of over 25% in size. In a few lines: as §3
A short description of assay [9]: qHTS of pediatric cancer cell lines to identify multiple opportunities for drug repurposing: Primary screen for Rh18 cells (AID 1347102). Further: nearly all actives have a fitted effect of over 65% in size. Summed up: as §2
Assay [10] in a line: qHTS of pediatric cancer cell lines to identify multiple opportunities for drug repurposing: Primary screen for OHS-50 cells (AID 1347103). Further: nearly all actives have a fitted effect of over 40% in size. Summed up: as §3

As to `COC(=O)C(Cl)C(=O)OC`, the Potency entry in assay [1], in [2], in [3], in assay [4], in assay [5] and in [6] was “inactive” in each case. In addition, the Potency result in [7], in assay [8], in [9] and in [10] was “inactive” each time.
Take `O=C1OC(c2ccc(O)c(S(=O)(=O)O)c2)(c2ccc(O)c(S(=O)(=O)O)c2)c2c(Br)c(Br)c(Br)c(Br)c21`: the Potency result in assay [1], in assay [2], in assay [3], in [4], in assay [5] and in assay [6] was “inactive” each time. Further, the Potency entry in assay [7], in assay [8], in assay [9] and in assay [10] was “inactive” throughout.
Take `CC(C)c1c(CN(C)C(C)Cc2ccccc2)n(C)n(-c2ccccc2)c1=O` (configuration not stated): the Potency result in assay [1], in assay [2], in assay [3], in [4], in [5] and in [6] was “inactive” in each case. Also, the Potency result in [7], in [9] and in assay [10] was “inactive” each time.
With `Clc1ccccc1N1CCNCC1`, the Potency entry in [1], in assay [2], in assay [3], in assay [4], in assay [5] and in [6] was “inactive” each time. Further, the Potency entry in assay [7], in assay [8], in [9] and in assay [10] was “inactive” throughout.
With `CNCC(=O)c1ccc(O)c(O)c1`, the Potency entry in assay [1], in assay [2], in assay [3], in assay [4], in assay [5] and in assay [6] was “inactive” throughout. Also, the Potency entry in assay [7], in assay [8], in assay [9] and in assay [10] was “inactive” throughout.
`CC(NC(C)(C)C)C(=O)c1cccc(Cl)c1` (configuration not stated): the Potency entry in [1], in assay [2], in assay [3], in assay [4], in assay [5] and in assay [6] was “inactive” throughout. Further, the Potency entry in assay [7], in [8], in assay [9] and in assay [10] was “inactive” in each case.
`CN1CC[C@]23c4c5ccc(O)c4O[C@H]2[C@@H](O)CC[C@H]3[C@H]1C5`: the Potency entry in assay [1], in [2], in assay [3], in assay [4], in [5] and in [6] was “inactive” in each case. In addition, the Potency result in assay [7], in assay [8], in assay [9] and in assay [10] was “inactive” throughout.
Consider `CC[N+]1(CC)CCC(OC(=O)C(O)(c2ccccc2)c2ccccc2)C1` (configuration not stated), for which the Potency entry in assay [1], in assay [2], in assay [3], in [4], in [5] and in assay [6] was “inactive” in each case. The Potency result in assay [7], in assay [8], in assay [9] and in assay [10] was “inactive” in each case.
As for `Nc1nc(N)nc(NC2CC2)n1`, the Potency result in assay [1], in [2], in [3], in [4], in [5] and in assay [6] was “inactive” each time. In addition, the Potency entry in assay [7], in [8], in [9] and in assay [10] was “inactive” in each case.
As for `O=c1oc2ccccc2c(O)c1Cc1c(O)c2ccccc2oc1=O`, the Potency entry in [1], in assay [3], in assay [4], in assay [5], in assay [6] and in assay [7] was “inactive” throughout. In addition, the Potency result in assay [8], in assay [9] and in assay [10] was “inactive” in each case. The Potency in assay [2] is 15 µM (active).
Turning to `C=CCC1([C@H](C)CCC)C(=O)NC(=O)NC1=O`, the Potency entry in [1], in assay [2], in assay [3], in assay [4], in [5] and in assay [6] was “inactive” throughout. Also, the Potency result in assay [7], in assay [8], in assay [9] and in [10] was “inactive” throughout.
In the case of `CC(C(=O)c1ccccc1)N(C)C` (configuration not stated), the Potency entry in assay [1], in assay [2], in assay [3], in [4], in assay [5] and in [6] was “inactive” throughout. Further, the Potency result in assay [7], in assay [8], in [9] and in [10] was “inactive” in each case.
For the compound `[N-]=[N+]=CC(=O)OC[C@H](N)C(=O)O`, the Potency entry in [1], in assay [2], in [3], in assay [4], in assay [5] and in assay [6] was “inactive” in each case. For the same compound, the Potency result in [7], in assay [8], in [9] and in [10] was “inactive” throughout.
With `O=C(N/N=C/c1ccc([N+](=O)[O-])o1)c1cc([N+](=O)[O-])cc([N+](=O)[O-])c1O`, the Potency result in [1], in assay [2], in assay [3], in assay [4], in assay [5] and in [6] was “inactive” throughout. The Potency entry in assay [7], in assay [8], in assay [9] and in assay [10] was “inactive” in each case.
Turning to `C[N+]1(CCF)[C@@H]2CC[C@H]1CC(OC(=O)C(O)(c1ccccc1)c1ccccc1)C2` (some centres not stated), the Potency entry in assay [1], in assay [2], in [3], in [4], in assay [5] and in assay [6] was “inactive” each time. Further, the Potency entry in assay [7], in assay [8], in assay [9] and in assay [10] was “inactive” in each case.
As for `CC(Cc1ccccc1)N(C)Cc1ccco1` (configuration not stated), the Potency entry in [1], in assay [2], in assay [3], in [4], in assay [5] and in assay [6] was “inactive” in each case. Moreover, the Potency result in assay [7], in assay [8], in assay [9] and in assay [10] was “inactive” throughout.
For the compound `C[C@@H]1CC2=CC(=O)CC[C@@H]2[C@H]2CC[C@@]3(C)[C@@H](CC[C@]3(C)O)[C@@H]21`, the Potency result in assay [1], in assay [2], in [3], in assay [4], in assay [5] and in assay [6] was “inactive” in each case. Also, the Potency result in [7] and in assay [9] was “inactive” in each case.
With `Nc1ccc([As](=O)(O)O)cc1`, the Potency result in [1], in [2], in [3], in assay [4], in assay [5] and in assay [6] was “inactive” in each case. Also, the Potency entry in assay [7], in [8], in assay [9] and in assay [10] was “inactive” each time.
For the compound `CC(C)NC(C)C`, the Potency entry in assay [1], in assay [2], in assay [3], in [4], in assay [5] and in assay [6] was “inactive” in each case. Further, the Potency result in [7], in assay [8], in [9] and in [10] was “inactive” each time.
With `CC(C)N(CCC(C(N)=O)(c1ccccc1)c1ccccn1)C(C)C` (configuration not stated), the Potency entry in assay [1], in [2], in [3], in assay [4], in assay [5] and in [6] was “inactive” throughout. Further, the Potency entry in assay [7], in assay [8], in assay [9] and in assay [10] was “inactive” each time.
`CCCOC(=O)c1cncn1C(C)c1ccccc1` (configuration not stated): the Potency result in assay [1], in assay [2], in assay [3], in assay [4], in assay [5] and in assay [6] was “inactive” in each case. Further, the Potency entry in assay [7], in assay [8], in assay [9] and in assay [10] was “inactive” throughout.
In the case of `Nc1ccccc1`, the Potency entry in assay [1], in [2], in assay [3], in assay [4], in assay [5] and in assay [6] was “inactive” each time. The Potency result in assay [7], in assay [8], in [9] and in [10] was “inactive” in each case.
`C[C@H](N)C(=O)c1ccccc1`: the Potency result in assay [1], in assay [2], in [3], in assay [4], in [5] and in assay [6] was “inactive” in each case. Moreover, the Potency result in assay [7], in assay [8], in assay [9] and in [10] was “inactive” throughout.
